In PubChem BioAssay:
The source made the active and inactive calls. Cut-off read from the data, not from the text of the source, unless noted: active = inhibition above about 44%; inactive = the rest.

Key:
[1] = biological target: Nuclear receptor coactivator 3 (Homo sapiens) (UniProt Q9Y6Q9); assay: SRC3 coactivator transcriptional activity inhibitors, confirmation, cell-based, luminescence, quadruplicate (AID 588792;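 active = mean inhibition over 43.08%, the solvent-only control mean plus 3 SD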;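 note: 0% = DMSO treated cells and 100% = gossypol at 36 µM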); details: HEK293 GAL4-SRC3 luciferase reporter, at 3.6 µM, hits give high values
Nuclear receptor coactivator 3 (Homo sapiens), sequence (Q9Y6Q9 whole entry, looked up, the tested form may be a part): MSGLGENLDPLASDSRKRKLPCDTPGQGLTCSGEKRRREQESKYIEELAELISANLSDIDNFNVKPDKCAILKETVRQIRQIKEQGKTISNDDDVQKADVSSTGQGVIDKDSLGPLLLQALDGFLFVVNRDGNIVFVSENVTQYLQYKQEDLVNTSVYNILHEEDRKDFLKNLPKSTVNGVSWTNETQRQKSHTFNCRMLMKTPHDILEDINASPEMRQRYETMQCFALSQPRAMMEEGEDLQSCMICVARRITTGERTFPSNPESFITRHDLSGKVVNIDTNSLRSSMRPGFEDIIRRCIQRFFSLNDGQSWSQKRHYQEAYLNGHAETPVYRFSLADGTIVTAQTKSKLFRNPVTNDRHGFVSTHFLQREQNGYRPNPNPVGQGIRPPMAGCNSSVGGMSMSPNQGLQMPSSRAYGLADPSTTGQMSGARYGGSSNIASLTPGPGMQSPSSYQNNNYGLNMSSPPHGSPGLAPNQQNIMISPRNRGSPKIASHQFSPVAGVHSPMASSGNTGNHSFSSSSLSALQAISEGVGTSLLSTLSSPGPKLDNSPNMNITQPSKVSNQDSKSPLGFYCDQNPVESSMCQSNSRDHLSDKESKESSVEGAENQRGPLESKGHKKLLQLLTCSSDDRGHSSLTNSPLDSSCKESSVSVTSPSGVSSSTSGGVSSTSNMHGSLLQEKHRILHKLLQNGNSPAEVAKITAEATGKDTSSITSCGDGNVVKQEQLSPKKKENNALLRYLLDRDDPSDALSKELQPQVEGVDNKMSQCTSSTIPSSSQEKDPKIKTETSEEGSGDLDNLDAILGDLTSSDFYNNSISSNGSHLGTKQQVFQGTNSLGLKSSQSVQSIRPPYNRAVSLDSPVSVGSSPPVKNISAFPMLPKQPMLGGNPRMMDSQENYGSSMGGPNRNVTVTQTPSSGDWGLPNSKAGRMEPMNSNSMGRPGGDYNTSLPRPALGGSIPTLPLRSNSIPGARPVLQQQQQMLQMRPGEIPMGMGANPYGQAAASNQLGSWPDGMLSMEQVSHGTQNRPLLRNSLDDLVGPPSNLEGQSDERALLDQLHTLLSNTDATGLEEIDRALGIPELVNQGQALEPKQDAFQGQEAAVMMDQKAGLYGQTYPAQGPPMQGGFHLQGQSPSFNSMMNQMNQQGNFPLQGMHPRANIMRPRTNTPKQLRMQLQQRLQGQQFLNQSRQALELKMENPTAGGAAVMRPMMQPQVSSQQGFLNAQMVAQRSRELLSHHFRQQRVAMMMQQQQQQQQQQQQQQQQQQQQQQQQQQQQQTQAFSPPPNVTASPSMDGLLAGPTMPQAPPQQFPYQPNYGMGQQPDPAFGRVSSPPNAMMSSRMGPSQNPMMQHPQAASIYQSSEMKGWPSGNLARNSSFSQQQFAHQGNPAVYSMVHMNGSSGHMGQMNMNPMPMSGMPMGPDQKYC

[2] = test system: transactivating tegument protein VP16 (Human herpesvirus 1), Gal4-VP16 luciferase reporter; assay: VP16 transactivation inhibitors, counter-screen for SRC3 inhibitor project, cell-based, luminescence, high throughput (AID 588794; in the data active = inhibition above about 30%); details: mammalian cells, VP16-driven luciferase reporter luminescence; at 3.6 µM; hits give high values
[3] = biological target: Nuclear receptor coactivator 1 (Homo sapiens) (UniProt Q15788); assay: SRC1 coactivator transcriptional activity inhibitors, confirmation, cell-based, luminescence, quadruplicate (AID 588820;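 active = mean inhibition above 46.68%, the untreated control wells mean plus 3 SD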;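 note: 0% = DMSO wells and 100% = gossypol 36 µM treated wells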); details: HEK293 GAL4-SRC1 luciferase reporter, at 3.6 µM, hits give high values
[4] = VP16 transactivation inhibitors, counter-screen for SRC1 inhibitor project, cell-based, luminescence, high throughput (AID 588824; in the data active = inhibition above about 25%); details: cell-based VP16 transactivation luciferase luminescence; at 3.6 µM; hits give high values
[5] = StAR promoter reporter inhibitors, counter-screen for LRH-1 inverse agonist project, cell-based, luminescence, high throughput (AID 651611; in the data active = inhibition above about 28%); details: StAR promoter luciferase reporter counterscreen, at 3.6 µM, hits give high values
[6] = biological target: Nuclear receptor subfamily 5 group A member 2 (Homo sapiens) (UniProt O00482); assay: LRH-1 (NR5A2) inverse agonists, retest, confirmation, cell-based, luminescence (AID 651613; in the data active = inhibition above about 42%;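 note: HEK293T cells co-transfected with LRH-1 and StAR promoter luciferase reporter; 0% = vehicle wells and 100% = parental cells lacking receptor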); details: cell-based LRH-1 luciferase reporter, inverse agonism; at 3.6 µM; hits give high values
Nuclear receptor subfamily 5 group A member 2 (Homo sapiens), sequence (O00482 whole entry, looked up): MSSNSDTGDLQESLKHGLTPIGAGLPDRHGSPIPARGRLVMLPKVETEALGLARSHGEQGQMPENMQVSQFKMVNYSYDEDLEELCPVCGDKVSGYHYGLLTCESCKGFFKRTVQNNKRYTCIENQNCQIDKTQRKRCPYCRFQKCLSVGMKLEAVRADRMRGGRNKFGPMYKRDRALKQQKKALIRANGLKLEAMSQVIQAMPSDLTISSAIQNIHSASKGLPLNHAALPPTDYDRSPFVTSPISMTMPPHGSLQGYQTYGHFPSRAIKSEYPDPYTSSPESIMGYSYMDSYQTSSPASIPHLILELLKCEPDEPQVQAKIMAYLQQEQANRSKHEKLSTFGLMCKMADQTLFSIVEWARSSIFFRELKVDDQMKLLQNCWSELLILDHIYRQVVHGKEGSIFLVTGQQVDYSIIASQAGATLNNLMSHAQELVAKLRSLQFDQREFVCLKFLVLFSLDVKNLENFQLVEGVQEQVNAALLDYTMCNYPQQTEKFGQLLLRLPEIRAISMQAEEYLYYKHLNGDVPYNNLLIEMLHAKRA

[7] = biological target: Steroidogenic factor 1 (Homo sapiens) (UniProt Q13285); assay: SF1 (NR5A1) inverse agonists, counter-screen for LRH-1 inverse agonist project, cell-based, luminescence, high throughput (AID 651614); details: cell-based SF1 luciferase reporter, at 3.6 µM, hits give high values;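 note: cells cotransfected with StAR promoter reporter and SF1 expression vector; 0% = vehicle on cells with receptor and 100% = vehicle on cells lacking receptor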
Steroidogenic factor 1 (Homo sapiens), sequence (Q13285 whole entry, looked up, the tested form may be a part): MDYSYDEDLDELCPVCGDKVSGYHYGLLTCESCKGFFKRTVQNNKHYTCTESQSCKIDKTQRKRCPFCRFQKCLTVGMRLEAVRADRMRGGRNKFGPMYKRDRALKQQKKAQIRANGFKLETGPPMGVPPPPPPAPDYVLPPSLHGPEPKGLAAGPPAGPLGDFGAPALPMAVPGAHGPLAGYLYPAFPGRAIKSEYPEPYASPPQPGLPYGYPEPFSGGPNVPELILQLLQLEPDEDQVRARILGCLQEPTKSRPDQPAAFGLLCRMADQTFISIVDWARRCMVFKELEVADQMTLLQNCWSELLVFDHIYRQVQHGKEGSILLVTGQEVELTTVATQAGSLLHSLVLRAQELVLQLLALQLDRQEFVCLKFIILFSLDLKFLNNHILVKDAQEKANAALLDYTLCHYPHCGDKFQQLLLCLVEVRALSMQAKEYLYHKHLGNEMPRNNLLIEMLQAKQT

[8] = VP16 transactivation reporter inhibitors, counter-screen for LRH-1 inverse agonist project, cell-based, luminescence, high throughput (AID 651615; in the data active = inhibition above about 33%); details: Gal4-VP16 luciferase reporter cells, at 3.6 µM, hits give high values
[9] = test system: transactivating tegument protein VP16 (Human herpesvirus 1); assay: VP16 transactivation reporter inhibitors, counter-screen for SRC2 inhibitor project, cell-based, luminescence, single concentration (AID 652007; in the data active = inhibition above about 36%); details: cell-based VP16 transactivation luciferase reporter, at 8.9 µM, hits give high values
[10] = biological target: Nuclear receptor coactivator 2 (Homo sapiens) (UniProt Q15596); assay: SRC2 coactivator transcriptional activity inhibitors, confirmation, cell-based, luminescence, HEK293, triplicate (AID 652008;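 active = mean inhibition above 46.5%, the solvent-only control mean plus 3 SD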;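 note: 0% = DMSO-treated cells and 100% = Gossypol at 36 µM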); details: HEK293 GAL4-SRC2 luciferase reporter, at 8.9 µM, hits give high values
Nuclear receptor coactivator 2 (Homo sapiens), sequence (Q15596 whole entry, looked up, the tested form may be a part): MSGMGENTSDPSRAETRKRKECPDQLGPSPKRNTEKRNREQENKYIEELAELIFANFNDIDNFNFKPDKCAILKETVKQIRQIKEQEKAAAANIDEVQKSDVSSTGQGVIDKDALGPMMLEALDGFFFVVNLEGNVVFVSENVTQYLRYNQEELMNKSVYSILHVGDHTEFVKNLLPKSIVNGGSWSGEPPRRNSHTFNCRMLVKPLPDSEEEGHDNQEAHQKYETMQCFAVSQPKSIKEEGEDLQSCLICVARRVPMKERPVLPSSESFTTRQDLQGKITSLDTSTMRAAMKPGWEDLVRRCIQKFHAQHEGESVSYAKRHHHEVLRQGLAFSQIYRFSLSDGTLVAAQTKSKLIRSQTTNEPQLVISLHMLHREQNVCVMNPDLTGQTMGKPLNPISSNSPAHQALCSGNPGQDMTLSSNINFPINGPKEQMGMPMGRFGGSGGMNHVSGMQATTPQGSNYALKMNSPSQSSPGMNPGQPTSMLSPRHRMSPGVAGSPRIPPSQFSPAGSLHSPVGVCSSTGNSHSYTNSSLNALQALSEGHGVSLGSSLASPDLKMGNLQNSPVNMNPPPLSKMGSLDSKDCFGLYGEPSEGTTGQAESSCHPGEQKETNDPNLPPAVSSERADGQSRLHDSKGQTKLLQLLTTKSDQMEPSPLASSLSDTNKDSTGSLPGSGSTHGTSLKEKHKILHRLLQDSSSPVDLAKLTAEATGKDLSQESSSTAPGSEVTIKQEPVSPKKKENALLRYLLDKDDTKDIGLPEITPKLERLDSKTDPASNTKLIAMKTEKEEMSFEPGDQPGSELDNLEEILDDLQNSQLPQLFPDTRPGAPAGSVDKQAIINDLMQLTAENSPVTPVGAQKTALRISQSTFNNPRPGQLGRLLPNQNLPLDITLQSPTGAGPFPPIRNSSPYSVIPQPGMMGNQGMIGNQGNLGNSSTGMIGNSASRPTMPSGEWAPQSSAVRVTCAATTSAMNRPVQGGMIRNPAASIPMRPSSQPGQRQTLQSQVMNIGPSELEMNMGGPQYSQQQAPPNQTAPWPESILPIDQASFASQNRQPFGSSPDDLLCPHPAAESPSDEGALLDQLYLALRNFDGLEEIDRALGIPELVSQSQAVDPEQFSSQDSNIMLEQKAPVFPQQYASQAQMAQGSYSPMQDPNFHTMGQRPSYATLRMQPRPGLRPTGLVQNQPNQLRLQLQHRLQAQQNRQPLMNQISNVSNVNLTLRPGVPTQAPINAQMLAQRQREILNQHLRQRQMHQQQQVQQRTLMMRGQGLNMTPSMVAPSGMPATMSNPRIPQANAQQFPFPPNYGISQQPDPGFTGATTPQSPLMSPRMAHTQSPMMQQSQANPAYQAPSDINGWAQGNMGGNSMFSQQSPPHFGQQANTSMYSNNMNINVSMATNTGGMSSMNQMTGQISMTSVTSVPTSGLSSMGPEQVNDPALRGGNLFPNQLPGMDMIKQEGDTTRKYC

Measured: inhibition

N#Cc1c(N)n(C2OC(CO)C(O)C2O)c2ncnc(N)c12 (stereo not given)
active: [1] 96% | [2] 96% | [3] 79.9% | [4] 95.1% | [5] 85.9% | [6] 106% | [7] 95.6% | [8] 96.3% | [9] 62% | [10] 66.3%

COc1ccc2c(c1)-c1c(ssc1=S)C(C)(C)N2
inactive: [7] 41.5% | [9] 6.45%
active: [1] 73.3% | [2] 54.6% | [3] 64% | [4] 50.3% | [5] 28.7% | [6] 46.7% | [8] 67.9% | [10] 49.7%

Cc1cc2sc3ccc(C#CC4(O)CCCCC4)cc3c(=O)c2cc1C
active: [1] 95.4% | [2] 93.6% | [3] 90.4% | [4] 89.7% | [5] 91.2% | [6] 91.2% | [7] 92.6% | [8] 88.9% | [9] 94.2% | [10] 98.3%

N#Cc1sc2nccc(Nc3ccccc3)c2c1N
active: [1] 87.1% | [2] 62.4% | [3] 62.9% | [4] 58.6% | [5] 32.5% | [6] 66.4% | [7] 48.8% | [8] 79.6% | [10] 52.2%
inactive: [9] 4.1%

COc1ccccc1C(=O)Nc1nc2ccccc2[nH]1
active: [1] 79.4% | [2] 72.7% | [3] 58.5% | [4] 75.2% | [5] 75.3% | [6] 75.4% | [7] 83.8% | [8] 66.3% | [9] 89.6% | [10] 93.8%

COC1=CC(=O)c2c(ccc3ncnc(N)c23)C1=O
active: [1] 60.8% | [2] 65.1% | [4] 64.3% | [5] 62.4% | [6] 82.8% | [7] 84.6% | [8] 82.1% | [9] 37.5% | [10] 69.5%
inactive: [3] -4.46%

C=C1C(=O)C2=CC1CCC(=O)C1(C)CCC(OC(C)=O)C(C)(C)C1CC2O (stereo not given)
inactive: [1] 35.4% | [3] 8.46% | [6] 3.03% | [7] 33.2% | [9] 33.9% | [10] 41.2%
active: [2] 53.2% | [4] 51.3% | [5] 30.3% | [8] 56.1%

CCCN(CC)c1ncnc2[nH]ncc12
active: [1] 72.3% | [2] 52.6% | [3] 71.4% | [4] 50.1% | [6] 45% | [8] 69.2%
inactive: [5] 25.9% | [7] 37.1% | [9] -9.97% | [10] 43.2%

Cc1cc(C(=O)CSc2ccc(F)cc2)cc(C)c1OC(=S)N(C)C
active: [2] 43.6% | [10] 65.7%
inactive: [1] 41.6% | [3] 2.12% | [4] -8.86% | [5] -28.6% | [6] -65.3% | [7] -23.4% | [8] -17.3% | [9] 22.6%

Cc1cc(C(=O)COC(=O)C2=COCCO2)c(C)n1-c1ccccc1
inactive: [1] 32.9% | [2] 5.84% | [3] -53.9% | [4] -37.1% | [5] 23.9% | [6] -86.4% | [7] 26.1% | [8] -34.8%
active: [9] 68.8% | [10] 66.6%

COc1cc(C(=O)/C=C/c2cccnc2)c([N+](=O)[O-])cc1OC
active: [2] 45.3% | [4] 48.8% | [5] 59.3% | [6] 59.1% | [7] 56.7% | [8] 68.5%
inactive: [1] 33.2% | [3] 29.4% | [9] 18.2% | [10] 45.8%

COc1ccc(-n2ncc3c(N(C)C4CCCCC4)ncnc32)cc1
active: [1] 63.9% | [2] 53.6% | [4] 40.1% | [5] 30% | [9] 42.7% | [10] 80.3%
inactive: [3] 37.6% | [6] -23.3% | [7] 28.6% | [8] 20.2%

COc1cc(C=CC(=O)c2cc(OC)c(OC)c(OC)c2)cc(OC)c1OC
inactive: [3] 38.1%
active: [1] 72.3% | [2] 57.4% | [4] 46.4% | [5] 73.1% | [6] 67.1% | [7] 76.1% | [8] 69.1% | [9] 47.7% | [10] 73%

CSC1SCC2C(=O)N(C)C(C(C)C)C(=O)OCC(NC(=O)c3cnc4ccccc4n3)C(=O)NC(C)C(=O)N(C)C1C(=O)N(C)C(C(C)C)C(=O)OCC(NC(=O)c1cnc3ccccc3n1)C(=O)NC(C)C(=O)N2C (stereo not given)
active: [1] 96.8% | [2] 96.7% | [3] 85.7% | [4] 96.8% | [5] 86.5% | [6] 107% | [7] 97.1% | [8] 97.3% | [9] 62.2% | [10] 51.1%
